Data taken from PubChem BioAssay AID624330 (Southern Research Specialized Biocontainment Screening …, 2012).
Among all 340,000 compounds or so, about 2,100 (0.62%) were called active.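 Rule for the calls: active = first-screen hits whose inhibition reached a set limit at any dose in the follow-up dose series; inconclusive = inhibition above the set first-screen limit but never retested; inactive = the rest.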 Not all results are given here. Measured potencies and affinities stand elsewhere.

These compounds were tested against Rac GTPase-activating protein 1 (Homo sapiens) (UniProt Q9H0H5) (assay: blockers of MgcRacGAP-driven Rac1 GTP hydrolysis – biochemical, ADP Hunter fluorescence, primary and confirmatory, confirmation (AID 624330;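 note: fluorescence reports GDP produced by GAP-driven GTP hydrolysis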)). Conditions: MgcRacGAP-stimulated Rac1 GTP hydrolysis, at 30 µM, hits give high values, GST-tagged Rac1 F28L mutant substrate.
Rac GTPase-activating protein 1 (Homo sapiens), sequence (Q9H0H5 whole entry, looked up): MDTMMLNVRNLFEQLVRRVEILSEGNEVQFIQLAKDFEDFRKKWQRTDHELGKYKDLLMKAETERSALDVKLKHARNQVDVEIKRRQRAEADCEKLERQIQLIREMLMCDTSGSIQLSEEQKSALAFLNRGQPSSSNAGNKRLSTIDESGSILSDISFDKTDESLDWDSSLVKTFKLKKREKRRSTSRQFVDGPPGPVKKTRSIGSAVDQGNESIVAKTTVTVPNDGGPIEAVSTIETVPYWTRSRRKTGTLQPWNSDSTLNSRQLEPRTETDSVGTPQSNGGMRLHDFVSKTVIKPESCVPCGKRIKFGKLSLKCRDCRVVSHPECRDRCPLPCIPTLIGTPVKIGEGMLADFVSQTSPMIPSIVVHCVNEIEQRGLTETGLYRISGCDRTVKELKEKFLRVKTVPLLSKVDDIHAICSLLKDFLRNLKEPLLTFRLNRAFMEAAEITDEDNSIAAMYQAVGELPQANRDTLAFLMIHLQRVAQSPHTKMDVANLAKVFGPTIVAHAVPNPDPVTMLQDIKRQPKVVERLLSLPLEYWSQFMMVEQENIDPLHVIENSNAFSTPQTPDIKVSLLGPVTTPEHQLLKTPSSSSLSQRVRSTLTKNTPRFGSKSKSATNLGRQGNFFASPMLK

inhibition, inactive:
COCc1cc(C(C)=O)ccc1OCC(=O)Nc1ccc(NC(C)=O)cc1 1.37%
CC(NC(=O)c1ccc(Br)o1)c1ccccc1 (stereo unspecified) 7.96%
CCC(=O)N(CCc1ccccc1)Cc1cc2cc3c(cc2[nH]c1=O)OCO3 8.92%
N#CC(=Cc1ccccn1)c1nc(-c2ccc(Cl)cc2)cs1 6.28%
Cc1ccc(C(=O)NCC(=O)NCC(=O)OCc2ccc(Cl)cc2)cc1 8.02%
O=C(CCCn1c(=O)[nH]c2ccccc2c1=O)NCCSCc1ccccc1 -5.64%
CCCn1c(N)c(Br)c(=O)[nH]c1=O 12.3%
Cn1c(=O)[nH]c2c(cnn2C)c1=O -2.19%
Cn1nnnc1SCCNC(=O)C1CCC(=O)N(Cc2ccccc2F)C1 (stereo unspecified) 11%
Cc1cc(Nc2ccc([N+](=O)[O-])cc2)c2ccccc2n1 4.06%
Cc1cc(Nc2cccc([N+](=O)[O-])c2)c2ccccc2n1 13.8%
O=C(c1cccc(S(=O)(=O)N2CCc3ccccc32)c1)N1CCN(CCO)CC1 1.12%
O=C(NNc1c2ccccc2nc2ccccc12)c1ccccc1Cl 8.54%
O=C(NNc1c2ccccc2nc2ccccc12)c1ccccc1O 9.79%
Cc1ccc(S(=O)(=O)NCC(=O)N(CC2CCCO2)C(C(=O)NC2CCCC2)C(C)C)cc1 (stereo unspecified) -2.26%
N#CCCN1CCN(CCC#N)C1=S -2.38%
N#CCCN1CCn2c1nc1ccccc12 7.51%
COc1ccc(Cc2nc3c4c(ncn3n2)Oc2c(ccc3ccccc23)C4c2ccc(OC)c(OC)c2)cc1 (stereo unspecified) 0.4%
COc1cccc(-c2nnc(NC(=O)CCS(=O)(=O)c3ccc(F)cc3)o2)c1 9.6%
OCC[C@H]1C[C@H](O)[C@@H](O)[C@]2(CCCc3ccccc3O2)O1 6.49%
CC(C)(C)N(Cc1ccccc1)C(=O)COC(=O)/C=C/c1ccc2c(c1)OCO2 7.28%
CC(NC(=O)N(Cc1ccccc1)Cc1ccc2c(c1)OCO2)(C(F)(F)F)C(F)(F)F -1.55%
CSc1cccc(NC(=O)COC(=O)C2CCN(S(=O)(=O)c3ccccc3)CC2)c1 3.95%
CC[C@H]1CN2CCc3cc(OC)c(OC)cc3C2C[C@@H]1C[C@H]1NCCc2cc(OC)c(OC)cc21 (stereo partly specified) 5.06%
CC[C@H]1CN2CCc3cc(OC)c(OC)cc3[C@@H]2C[C@@H]1C[C@H]1NCCc2cc(OC)c(OC)cc21 -1.46%
Cc1ccc(NC(=S)N=Nc2c(O)[nH]c3ccccc23)cc1 9.95%
COc1ccc(NC(=S)N=Nc2c(O)[nH]c3ccccc23)cc1 19.4%
Oc1cccc(NC(=S)N=Nc2c(O)[nH]c3ccc(Br)cc23)c1 21.1%
Oc1[nH]c2ccc(Br)cc2c1N=NC(=S)Nc1ccc(F)cc1 2.02%
CC(=O)n1cc(/C=N/NC(=O)c2ccc([N+](=O)[O-])cc2)c2ccccc21 7.25%
CCOC(=O)c1ccc(NC(=S)N(CCCN2CCCC(C)C2)Cc2ccco2)cc1 (stereo unspecified) 3.37%
Cc1ccc(-c2cc3c(nn2)-c2ccccc2C3=O)cc1 11.8%
CC1CCC2(CC1)NC(=O)N(CC(=O)Nc1cccc(S(=O)(=O)N3CCCC3)c1)C2=O (stereo unspecified) 4.59%
CCOc1ccc(-n2nc(C(=O)NC3CCCCC3)c3ccccc3c2=O)cc1 -4.66%
Nc1nc(N)c2nc(-c3ccccc3)c(N)nc2n1 4.54%
Nc1[nH]c(=S)nc2nc(-c3ccccc3)c(-c3ccccc3)nc12 9.86%
COCC1CCCCC1OS(N)(=O)=O (stereo unspecified) 10.2%
Nc1ccc(Cc2ccc(N)c(C(=O)O)c2)cc1C(=O)O 7.39%
Nc1ccc(Cc2ccc(N)c(O)c2)cc1O -7.75%
N#Cc1cc(C(=O)Cc2ccccc2)c[nH]1 -3.54%
COc1cccc(C(=O)C2CCCN(C(=O)c3ccc(C#CC(C)(C)O)cc3)C2)c1 (stereo unspecified) 1.51%
COc1ccc(C(=O)N2c3ccccc3CC2C)cc1OC (stereo unspecified) 3.63%
O=C(c1ccc([N+](=O)[O-])cc1)N1CCCC1 13.8%
CC1CCCC(N2CCN(C(=O)c3ccc(F)cc3)CC2)C1 (stereo unspecified) 19.6%
O=C(c1ccccc1)N1CCN(C2CCCCC2)CC1 44.8%
COc1cc(OC)cc(C(=O)N2CCN(C3CCCCC3)CC2)c1 19.9%
O=C(c1ccc(F)cc1)N1CCN(C2CCC(c3ccccc3)CC2)CC1 (stereo unspecified) 12.1%
O=C(c1ccc(F)cc1)N1CCC(N2CCCCCC2)CC1 11%
O=C(c1ccccc1)N1CCN(C2CCCCCC2)CC1 25.4%
COc1cccc(C(=O)N2CCN(C3CCC(c4ccccc4)CC3)CC2)c1 (stereo unspecified) 14.9%
COc1ccc(-n2c(SC3CCOC3=O)nc3ccccc3c2=O)cc1OC (stereo unspecified) 7.23%
FC(F)(F)c1cccc(N2CCN(C3CC4CCC3C4)CC2)c1 (stereo unspecified) -3.5%
CC(C(=O)NCCN1CCOCC1)(c1ccccc1)c1ccccc1 9.67%
CCN(Cc1cc(OC)c(OC)c(OC)c1)C(=S)Nc1cccc(SC)c1 8.44%
COc1ccccc1CNS(=O)(=O)c1cc(C(=O)NCC2CCCO2)c(Cl)cc1Cl (stereo unspecified) 4.61%
O=C(c1nc[nH]c1C(=O)N1CCN(c2ccccc2)CC1)N1CCN(c2ccccc2)CC1 8.08%
CN(CC(=O)Nc1ccccc1C(F)(F)F)C(=O)COc1cccnc1[N+](=O)[O-] 2.02%
C/C(=N\NC(=O)c1ccc(Cl)cc1)c1ccccn1 -1.19%
Cc1sc2ncnc(N3CCC(C(=O)Nc4ccc(S(N)(=O)=O)cc4)CC3)c2c1C 6.51%
CC1CCCC(N2CCN(C(=O)c3cccc(F)c3)CC2)C1 (stereo unspecified) 13.7%
O=C(c1cccc(F)c1)N1CCC(N2CCCCCC2)CC1 27%
CC(C)Oc1ccc(CNC(=O)c2cc(S(=O)(=O)N3CCOCC3)cn2C)cc1 7.69%
Cc1ccc2c(CC(=O)OCc3csc(C)n3)coc2c1 3%
Cc1ccc2c(CC(=O)O)coc2c1 -1.54%
COc1ccc(CN2CCN(C(=O)c3cc(-c4cccnc4)nc4ccc(Cl)cc34)CC2)c(OC)c1OC 0.91%
CCCn1c(=O)c2c(C(F)(F)F)cc(-c3ccco3)nc2n(CCC)c1=O 6.17%
C/C(CC(=O)Nc1ccc([N+](=O)[O-])cc1)=N\NC(=O)c1ccccc1O 3.2%
C/C(CC(=O)Nc1ccc(N(C)C)cc1)=N\NC(=O)c1ccccn1 16.9%
C/C(CC(=O)Nc1ccc(N(C)C)cc1)=N\NC(=O)c1ccc(C(C)(C)C)cc1 14.2%
C/C(CC(=O)Nc1ccc(N(C)C)cc1)=N\NC(=O)c1ccc(Cl)cc1 21.2%
C/C(CC(=O)Nc1ccc([N+](=O)[O-])cc1)=N\NC(=O)c1ccccc1[N+](=O)[O-] 7.35%
COC(C(=O)N/N=C(\C)CC(=O)Nc1ccc(Cl)cc1C)c1ccccc1 (stereo unspecified) 0.47%
COc1cc(NC(=O)C/C(C)=N/NC(=O)C(OC)c2ccccc2)c(OC)cc1Cl (stereo unspecified) 15.9%
C/C(CC(=O)Nc1ccc(N(C)C)cc1)=N\NC(=O)c1cnccn1 25.8%
CC1(C)CC(=O)C2=C(C1)C(c1cn(-c3ccccc3)nc1-c1ccccc1)C(C#N)=C(N)O2 (stereo unspecified) 2.04%
Cc1cc(Br)cc(C)c1NC(=S)NC(=O)CC(C)C 7.74%
NC(N)=NS(=O)(=O)c1ccc(N/C=C/C(=O)c2ccc(Cl)c(Cl)c2)cc1 6.29%
COC(=O)[C@H](CCSC)NC(=O)Cn1cnc2c(OCc3ccccc3)ncnc21 5.04%
COc1ccc(OCC(=O)NNC(=O)c2ccc3c(=O)n4c(nc3c2)CCC4)cc1 8.67%
COc1ccc(S(=O)(=O)N2CCN(C(=O)c3ccco3)CC2)c(C)c1C 1.7%
O=C(O)c1cc(N2C(=O)C3C4C=CC(C4)C3C2=O)ccc1N1CCOCC1 (stereo unspecified) 4.85%
O=C(Nc1nccs1)C1CCCN1/C=C/C(=O)C(F)(F)F (stereo unspecified) -1.71%
C=CCNC(=O)c1n[nH]c2c1CC(C(C)(C)CC)CC2 (stereo unspecified) 8.27%
CCN(Cc1ccccc1)C(=O)C1CCC(CNc2c(N3CCOCC3)c(=O)c2=O)CC1 (stereo unspecified) 4.88%
C=CCN1CCN(C(=O)c2cc3c(s2)CCC(CC)C3)CC1 (stereo unspecified) 5%
COCCn1c(SCC(=O)Nc2ccc3c(c2)OCCO3)nc2c(c1=O)SC(C)C2 (stereo unspecified) 8.12%
CCN1C(=O)[C@H]2[C@@H](c3ccc(C)cc3)N3C(=O)N(c4ccc(OC)cc4)C(=O)[C@@]3(Cc3ccc(Cl)cc3)[C@H]2C1=O -2.48%
C/C(CC(=O)Nc1ccc(N(C)C)cc1)=N\NC(=O)c1ccc(Cl)cc1Cl 21.9%
C/C(CC(=O)Nc1ccc2c(c1)OCCO2)=N\NC(=O)c1ccc([N+](=O)[O-])cc1Cl 9.05%
Cc1ccc(-c2cc(C(=O)Nc3ccc(S(=O)(=O)Nc4onc(C)c4C)cc3)[nH]n2)c(O)c1 -1.18%
C#CCOCCOCCOCCNc1nc(N2CCOCC2)nc(N2CCN(C(=O)[C@H](Cc3ccc(O)cc3)n3cc([C@@H](N)C(C)CC)nn3)CC2)n1 (stereo partly specified) 8.21%
